Bioassay records from PubChem.
Luciferase inh: qHTS Assay for Inhibitors of Firefly Luciferase; Luciferin 4-monooxygenase (Photinus pyralis), P08659; purified firefly luciferase, luminescence, 8 min; Potency, µM (highest dose often 57.1 µM), for the others: at the highest dose activity change, negative = inhibition, usual class: inhibitors; actives 2.2% (n = 72,000); further: potency means the concentration at half of the fitted maximal effect; on the % scale 0 is the no-effect control and ±100 the full control effect; nearly all actives have a fitted effect of over 40% in size
Target sequence (P08659 whole entry, looked up): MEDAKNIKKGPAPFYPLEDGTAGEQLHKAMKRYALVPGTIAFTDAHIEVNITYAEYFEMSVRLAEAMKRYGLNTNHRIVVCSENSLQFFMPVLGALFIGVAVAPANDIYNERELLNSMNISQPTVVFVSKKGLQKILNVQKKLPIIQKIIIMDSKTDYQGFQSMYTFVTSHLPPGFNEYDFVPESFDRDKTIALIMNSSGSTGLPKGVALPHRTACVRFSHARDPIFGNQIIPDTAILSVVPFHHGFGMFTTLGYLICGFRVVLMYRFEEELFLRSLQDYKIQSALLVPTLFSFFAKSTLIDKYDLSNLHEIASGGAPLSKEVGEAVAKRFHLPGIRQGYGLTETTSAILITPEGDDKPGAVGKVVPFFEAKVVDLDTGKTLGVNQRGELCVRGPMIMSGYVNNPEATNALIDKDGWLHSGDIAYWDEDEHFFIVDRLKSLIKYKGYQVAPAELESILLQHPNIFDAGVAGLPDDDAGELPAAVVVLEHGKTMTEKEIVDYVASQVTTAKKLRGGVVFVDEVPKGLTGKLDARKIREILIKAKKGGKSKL
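Firefly luciferase (PKLight detection mix) with 10 uM ATP in pH 7.2 imidazole buffer (KCl, MgCl2, Tween 20, BSA). Compounds tested across a concentration series (qHTS). Luminescence read after 8 min at ambient temperature.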
HEK293 cAMP cs: qHTS Assay for Agonists of the Thyroid Stimulating Hormone Receptor: Activators of Intracellular cAMP Concentrations in Parental HEK 293; Potency, µM (titrated, usually from 57.1 µM), for the others: top-dose activation, usual class: activators; parental HEK293 CNG cAMP sensor, membrane potential fluorescence; AID 938, 2007; actives 2.5% (n = 73,000); further: potency means the concentration at half of the fitted maximal effect; % of control where 0% means no effect; nearly all actives have a fitted effect of over 55% in size
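Counterscreen for endogenous-receptor signalling: CNG-channel HEK 293 cells report cAMP rise by membrane depolarization. After 60 min dye equilibration with 100 uM RO 20-1724, compounds incubated 30 min before bottom-read fluorescence at 590 nm.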
TSHR agonist: qHTS Assay for Agonists of the Thyroid Stimulating Hormone Receptor. HEK293-CNG-TSHR cells (CNG channel as cAMP sensor), membrane potential dye, cAMP. Potency, µM (titrated, usually from 57.1 µM), for the others: at the top dose activation, most hits filed as activators. actives 0.48% (n = 73,000). AID 926, 2007; active means well fitted activation curve with a large enough effect in the main read-out, with a control signal flat, not every such curve was filed as active; inconclusive means small, poorly fitted or top-dose-only effect, or a change in a side signal; inactive means no such curve, though single readings can be large or run the other way; % of control where 0% means no effect;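 further: the control signal comes from parental cells without the receptor; potency means the concentration at half of the fitted maximal effect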
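cAMP rise detected as CNG-channel membrane depolarization by fluorescent dye (emission 590 nm), 30 min after compound, following 60 min dye loading containing 100 uM RO 20-1724 at room temperature. Cells: TSHR/CNG HEK 293, with parental CNG HEK 293 as control.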
PK Bst: Pyruvate Kinase. Potency, µM. actives 1.2% (n = 51,000). purified pyruvate kinase, luminescence ATP production; ribose 5-phosphate activator present at AC10; in the data active means potency below about 11 µM; inconclusive means mostly about 12 µM to 25 µM;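 the screen sought inhibitors and activators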;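 further: potency means the concentration at half of the fitted maximal effect; scaled between full activation by ribose 5 phosphate and full inhibition by luteolin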
parental cAMP: Confirmation Concentration-Response Assay for Agonists of the Thyroid Stimulating Hormone Receptor: Activators of Intracellular cAMP Concentrations in Parental HEK 293 | 150 tested, under 10 active | activity change, negative = inhibition, % at 32.9 µM | shares compounds with TSHR agonist | AID 953, 2007 | parental HEK293 CNG biosensor, cAMP membrane potential fluorescence
Active calls of the source: *; [ ] = remark or other dose. Compounds with a hit are over-represented: about 5.2% of the library has one in this group of screens. Unless noted, the call rests on the fitted dose curve; in most records, active means well fitted curve in the direction sought with a large enough effect; inconclusive means small, poorly fitted or top-dose-only effect, or another doubt; inactive means no such curve, though single readings can be large; an effect the other way counts as inactive or inconclusive.

How did NC1(C(=O)O)C[C@@H](C(=O)O)[C@H](C(=O)O)C1 do in these assays?
Luciferase inh: 3%; HEK293 cAMP cs: 1%; TSHR agonist: 4%

How did O=C(O)CCC(=O)c1ccc2c(c1)OCCO2 do in these assays?
Luciferase inh: -6%; HEK293 cAMP cs: 20µM*; TSHR agonist: inconclusive

How did CCOC(=O)c1sc(NC(=O)CSc2nnnn2-c2ccc(C)c(C)c2)nc1C do in these assays?
Luciferase inh: 0%; HEK293 cAMP cs: 27%; TSHR agonist: 19%; PK Bst: >57

How did O=C1/C(=C/Nc2ccc3c(c2)OCO3)CCc2ccccc21 do in these assays?
Luciferase inh: 0.63µM*; HEK293 cAMP cs: -3%; TSHR agonist: -16%

Results for O=C(COC(=O)c1cccs1)c1ccccc1 ?
Luciferase inh: 5µM*; HEK293 cAMP cs: 1%; TSHR agonist: -4%; PK Bst: inconclusive

What do the screens show for `O=C(Nc1ccc2c(c1)OCO2)C1CCN(C(=O)CSc2ncnc3ccccc23)CC1`?
Luciferase inh: -4%; HEK293 cAMP cs: -8%; TSHR agonist: -5%; PK Bst: >57

Results for COCCNC(=O)C(c1ccccc1)N(Cc1cccs1)C(=O)Cn1nnc2ccccc21 (stereo unspecified) ?
Luciferase inh: 2%; HEK293 cAMP cs: 30%; TSHR agonist: 13µM*; PK Bst: >57; parental cAMP: 7

Results for c1ccc(-c2cc3c(N4CCOCC4)ncnc3s2)cc1 ?
Luciferase inh: -2%; HEK293 cAMP cs: 22%; TSHR agonist: 21%

How did CC(C)(C)NC(=O)CSc1nnc(-c2ccccn2)n1-c1ccccc1 do in these assays?
Luciferase inh: -3%; HEK293 cAMP cs: -1%; TSHR agonist: 1%

What do the screens show for `COc1ccc(-c2noc(-c3cc(C)cc(C)c3)n2)cc1OC`?
Luciferase inh: -1%; HEK293 cAMP cs: 2%; TSHR agonist: 3%

What do the screens show for `O=C(Nc1ccc2c(c1)OCO2)c1cccc(F)c1`?
Luciferase inh: inconclusive; HEK293 cAMP cs: 0%; TSHR agonist: -5%

How did Cc1ccc2c(c1)c1ncnc(N3CCN(c4ccccc4)CC3)c1n2C do in these assays?
Luciferase inh: 7%; HEK293 cAMP cs: 25µM*; TSHR agonist: inconclusive

Results for O=C(O)c1cc2cccc(S(=O)(=O)N3CCOCC3)c2cc1O ?
Luciferase inh: 2%[25.5 µM]; PK Bst: >26

How did Cc1ccc2nc(SCC(=O)Nc3cc(C)on3)[nH]c2c1 do in these assays?
Luciferase inh: -3%; HEK293 cAMP cs: -23%; TSHR agonist: 1%; PK Bst: >57

Results for O=C(CSc1nc(Nc2ccccc2)nc(N2CCOCC2)n1)Nc1ccc2c(c1)OCCO2 ?
Luciferase inh: -2%; HEK293 cAMP cs: 10%; TSHR agonist: 25µM*; PK Bst: >57

What do the screens show for `COc1ccc(/C=N/n2cnnc2SCCO)cc1OC`?
HEK293 cAMP cs: -8%; TSHR agonist: 0%

What do the screens show for `O=C(C1CCN(c2ccc(N3CCOCC3)nn2)CC1)N1CCc2ccccc2C1`?
Luciferase inh: 0%; HEK293 cAMP cs: 8%; TSHR agonist: -10%; PK Bst: >57

How did CCCCOc1ccc(-c2nnc(-c3ccncc3)o2)cc1 do in these assays?
Luciferase inh: 0%; HEK293 cAMP cs: inconclusive; TSHR agonist: inconclusive; PK Bst: 5.6*
